HSF1 activator: increases HSF-1 driven luciferase reporter signal; NIH3T3-HGL HSF-1 luciferase reporter, MG132, 8 h; 100% = twice DMSO control signal; activation, % at 9 µM; 300,000 tested, 1.7% active; AID 504408;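 active = mean replicate activation of at least 50% with a set share of replicates each reaching 50%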;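 note: 0% = median of the neutral control wells and 100% = twice that signal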
DAX1 inh: NR0B1 (DAX1) inhibition; P51843; HEK293 Gal4-DAX1 luciferase reporter, luminescence; inhibition, % at 6.75 µM; 340,000 tested, 0.99% active; AID 504766;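 active = inhibition above the mean over all tested compounds plus 3 SD, cut at about 4.2% in these data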;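 note: 0% = DAX1-transfected cells with DMSO and 100% = empty-vector control cells with DMSO; inhibition shows as a rise in luminescence from relieved DAX1 repression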
HSF1 inh: HSF1 inhibition | NIH3T3-HGL HSE-luciferase, MG132-induced, luminescence 8 h; active compounds read low | AID 2098 | 300,000 tested, 0.77% active | activity change, negative = inhibition, % at 7.5 µM (by protocol);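 active = more than half of replicate wells show activity change below -50%, luminescence cut by over half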;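 note: luciferase reports HSF-1 transcriptional activity via heat shock element; 0% = median of DMSO wells and -100% = zero luminescence signal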
GAA850 FXN act: frataxin GAA850 promoter activation. HEK293 lucGAA850 FXN promoter luciferase reporter, 24 h; percent of 10 µM SAHA response. activation, % at 6 µM. 360,000 tested, 0.56% active;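 active = activation above the average of all compounds screened plus 3 SD, cutoff fixed separately per campaign, cut at about 7.5% in these data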;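 note: 0% = DMSO wells and 100% = 10 µM SAHA wells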
AHR activator: activates the human aryl hydrocarbon receptor. P35869. AHR-responsive luciferase reporter cells, luminescence. activation, % at 5 µM. 320,000 tested, 2.5% active. AID 2796; in the data active = activation above about 47%;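 note: 0% = vehicle wells and 100% = reference agonist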
Target sequence (P35869 whole entry, looked up): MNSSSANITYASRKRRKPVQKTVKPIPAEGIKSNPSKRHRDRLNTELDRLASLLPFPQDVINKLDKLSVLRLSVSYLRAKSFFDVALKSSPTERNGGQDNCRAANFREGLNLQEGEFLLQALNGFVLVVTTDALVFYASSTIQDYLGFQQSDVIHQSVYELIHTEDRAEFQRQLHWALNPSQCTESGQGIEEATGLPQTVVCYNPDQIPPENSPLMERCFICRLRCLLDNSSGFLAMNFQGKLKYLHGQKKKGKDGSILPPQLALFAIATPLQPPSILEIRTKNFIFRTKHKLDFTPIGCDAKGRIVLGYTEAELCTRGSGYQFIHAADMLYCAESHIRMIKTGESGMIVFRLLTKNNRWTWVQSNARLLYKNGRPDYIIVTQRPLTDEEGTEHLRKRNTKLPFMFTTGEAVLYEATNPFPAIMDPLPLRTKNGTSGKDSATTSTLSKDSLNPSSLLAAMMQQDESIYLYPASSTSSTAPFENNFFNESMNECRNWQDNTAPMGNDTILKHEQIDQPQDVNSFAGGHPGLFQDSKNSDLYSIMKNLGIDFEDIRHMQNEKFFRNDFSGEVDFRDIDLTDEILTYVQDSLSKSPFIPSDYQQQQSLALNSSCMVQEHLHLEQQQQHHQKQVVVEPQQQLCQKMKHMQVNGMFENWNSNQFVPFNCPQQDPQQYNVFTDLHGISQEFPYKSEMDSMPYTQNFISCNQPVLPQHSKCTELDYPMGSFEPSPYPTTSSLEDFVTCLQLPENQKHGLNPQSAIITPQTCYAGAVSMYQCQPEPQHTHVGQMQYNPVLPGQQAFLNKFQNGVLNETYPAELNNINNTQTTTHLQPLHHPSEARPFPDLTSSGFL
AHR act cf: human AHR activation, confirmation; shares compounds with AHR activator; human cells, AHR-responsive luciferase reporter, luminescence; activation, % at 9 µM; 2,300 tested, 87% active; in the data active = activation above about 49%;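 note: HepG2 hepatoma cells carrying a DRE-driven firefly luciferase reporter; 0% = vehicle wells and 100% = reference agonist wells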
PXR act counter: counter-screen for AHR activators: human PXR activators; 2,300 tested, 88% active; AID 434939; activation, % at 11.6 µM; cell-based PXR reporter, luciferase luminescence; shares compounds with AHR activator; in the data active = activation above about 11%;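 note: human hepatoma DPX-2 cells expressing full-length human PXR; 0% = DMSO and 100% = reference agonist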
* hit, by the source's call; ? = inconclusive; . = no result given. The list is not random: actives were taken first. Their share in the collection is about 5.4%.

SMILES	HSF1 activator	DAX1 inh	HSF1 inh	GAA850 FXN act	AHR activator	AHR act cf	PXR act counter
CCn1c(=O)cc(OCC(=O)NCc2ccc(C)o2)c2ccccc21	10.3	0.3	9.4	0.8	96.1*	45.9	24.7*
CNC(=O)c1ccsc1NC(=O)c1sc2ccccc2c1Cl	31.5	1.0	15.1	4.2	119.8*	115.6*	19.1*
Cc1ccc(OCC(=O)NCCc2c[nH]c3ccccc23)cc1	1.7	-0.6	-1.5	-0.3	23.0	.	.
CCN(CC)c1nc(-c2ccccc2)nc2ccccc12	29.0	-1.4	5.9	1.2	107.7*	78.1*	91.5*
O=c1c2ccccc2nc2n1CCc1c-2[nH]c2ccccc12	.	4.9*	.	6.5	98.9*	222.8*	19.6*
CCOC(=O)N/N=C/c1c(C)c(C(=O)c2ccc(F)cc2)n2ccccc12	-2.6	0.4	-1.6	0.1	83.7*	104.4*	74.5*
Cc1c(CCOC(=O)c2cccc([N+](=O)[O-])c2)sc[n+]1CC(=O)c1ccccc1	28.8	0.6	13.2	-1.3	1.6	.	.
O=C1Nc2ccccc2/C1=N/N=C/c1cccc(O)c1	-1.4	-1.3	-0.9	0.3	8.1	.	.
O=c1c2c3c(sc2n2c(=S)[nH]nc2n1-c1ccccc1)CCC3	-17.5	.	-5.3	0.7	0.4	.	.
CC(C)NC(=O)c1cccc2c1-c1ccccc1C2=O	-11.6	0.7	-10.4	1.2	-1.2	.	.
CCc1nnc(NC(=O)CSc2nc(C)cc(C)c2C#N)s1	47.9	-0.8	19.7	2.0	101.9*	62.5*	45.1*
COCCn1c(C)cc(/C=C2/NC(=O)N(c3cccc(Cl)c3)C2=O)c1C	-52.7	0.9	?	-7.4	122.0*	4.8	74.2*
Cc1cc(C)cc(N(CC(=O)NC2CCC(C)CC2)S(=O)(=O)c2c(C)[nH]c(=O)[nH]c2=O)c1 (stereo unspecified)	6.9	1.6	1.9	1.7	-0.1	.	.
COc1cc2c(cc1NC(=S)Nc1cccc(C(F)(F)F)c1)oc1ccccc12	16.5	3.2	0.6	0.5	106.8*	92.1*	29.3*
Cc1cc(F)ccc1S(=O)(=O)N1CCCOC1CNC(=O)C(=O)NCCCN1CCOCC1 (stereo unspecified)	-7.8	1.8	-10.0	-0.4	-0.2	.	.
Cn1c(SCC(=O)c2ccccc2)nnc1-c1cccs1	29.1	4.1	22.1	4.7	-0.9	.	.
COc1ccccc1NC(=O)c1cc(=O)[nH]c2ccccc12	-18.6	-0.2	-0.4	-1.9	80.2*	92.0*	15.6*
COc1ccc(Nc2cc(C)nc(N3CCN(C(=O)c4ccc5c(c4)OCO5)CC3)n2)cc1	-8.0	1.6	-2.2	2.2	5.3	.	.
O=C1CCN(Cc2ccccc2)C=C1c1ccc2ccccc2c1	.	3.5	.	2.8	83.5*	108.0*	39.6*
CNC(=O)c1ccccc1Nc1ccc(SC(F)F)cc1	5.4	-0.5	8.3	2.9	113.3*	96.6*	22.7*
Cc1ccc(NC(=O)c2ccsc2)cc1NS(C)(=O)=O	-2.3	0.1	-4.2	1.8	83.8*	94.9*	32.7*
O=C(Nc1ccc(S(=O)(=O)Nc2nccs2)cc1)c1ccccc1OC(F)F	.	0.6	.	2.3	-2.0	.	.
OCCCNc1nc(-c2ccc(Cl)cc2)nc2ccccc12	-24.5	-1.0	-10.4	3.2	88.4*	103.6*	62.1*
COc1cc2c(cc1NC(=O)c1ccc3c(c1)OCO3)oc1ccccc12	49.0	2.5	35.6	2.2	98.5*	119.5*	24.3*
CS(=O)(=O)c1cnc(-c2cccnc2)nc1N	-13.3	0.2	-0.5	0.0	1.1	.	.
O=C(NN=C1C2CC3CC1CC(Cl)(C3)C2)c1ccccn1	18.3	0.6	18.5	5.0	6.6	.	.
COc1ccc(/C=C/C(=O)c2oc3ccc(F)cc3c2C)cc1	8.4	-0.4	1.3	2.1	81.3*	130.2*	74.7*
COc1cc(NC(=O)c2ccnn2C)c(OC)cc1Cl	19.2	0.3	-0.4	1.2	129.2*	135.2*	23.0*
COc1cc(NC(=S)N2CCN(S(=O)(=O)c3ccc(C)cc3)CC2)cc(OC)c1	-1.0	-0.3	-12.3	-1.8	6.1	.	.
CCN(C(=O)COC(=O)C(Cc1ccccc1)N1C(=O)c2ccccc2C1=O)C1CCS(=O)(=O)C1 (stereo unspecified)	-13.8	-0.1	2.4	-0.7	1.6	.	.
